The supplement of paper PMC10849652
The full data set covers some 7,900 targets. This sample favours those with a hit. About 0.6% of all pairs of compound and target were hits.

Compound: c1cn2cc(-c3ccc4cn[nH]c4c3)nc(Nc3ccc(N4CCOCC4)cc3)c2n1 [entospletinib]
Assay: log2 fold change, soluble protein after heating vs DMSO (PISA); higher = thermal stabilisation; K562 cells, 10 uM, 30 min; active = over 0.2 and 3.5 SD of the protein, either way, in both replicates (recomputed)
Outline: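 Thermal stability values are relative to control samples and come from duplicates. They are expressed as log2 fold changes. For measurement, K562 cells (2×10^6 cells/mL) received 10 μM compound for 30 min, and aliquots were heated for 3 min over 48°C-58°C, pooled, and extracted at 4°C in PBS with 0.5% NP-40. Soluble protein, the supernatant after 21,000xg for 90 min, was quantified by TMTpro 16plex LC-MS/MS with equalised channel sums.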

Chain of UniProt O14975 (O14975 whole entry, looked up): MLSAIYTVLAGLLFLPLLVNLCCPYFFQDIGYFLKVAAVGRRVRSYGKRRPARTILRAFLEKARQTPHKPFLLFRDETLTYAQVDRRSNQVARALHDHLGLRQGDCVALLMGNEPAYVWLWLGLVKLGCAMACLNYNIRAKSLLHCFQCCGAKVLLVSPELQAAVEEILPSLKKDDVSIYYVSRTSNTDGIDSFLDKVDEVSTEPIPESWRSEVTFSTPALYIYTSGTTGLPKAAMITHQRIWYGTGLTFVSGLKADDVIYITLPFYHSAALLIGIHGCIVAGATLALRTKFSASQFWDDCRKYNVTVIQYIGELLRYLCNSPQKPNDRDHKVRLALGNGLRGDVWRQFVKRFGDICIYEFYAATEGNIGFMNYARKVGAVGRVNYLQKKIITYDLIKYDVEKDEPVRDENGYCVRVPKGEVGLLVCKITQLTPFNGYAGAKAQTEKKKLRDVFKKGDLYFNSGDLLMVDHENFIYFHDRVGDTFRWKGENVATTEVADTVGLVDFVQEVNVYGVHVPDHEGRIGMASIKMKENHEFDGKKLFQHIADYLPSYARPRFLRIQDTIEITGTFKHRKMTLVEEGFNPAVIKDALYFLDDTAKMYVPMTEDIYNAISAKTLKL
Chain of UniProt Q15833 (Q15833 whole entry, looked up): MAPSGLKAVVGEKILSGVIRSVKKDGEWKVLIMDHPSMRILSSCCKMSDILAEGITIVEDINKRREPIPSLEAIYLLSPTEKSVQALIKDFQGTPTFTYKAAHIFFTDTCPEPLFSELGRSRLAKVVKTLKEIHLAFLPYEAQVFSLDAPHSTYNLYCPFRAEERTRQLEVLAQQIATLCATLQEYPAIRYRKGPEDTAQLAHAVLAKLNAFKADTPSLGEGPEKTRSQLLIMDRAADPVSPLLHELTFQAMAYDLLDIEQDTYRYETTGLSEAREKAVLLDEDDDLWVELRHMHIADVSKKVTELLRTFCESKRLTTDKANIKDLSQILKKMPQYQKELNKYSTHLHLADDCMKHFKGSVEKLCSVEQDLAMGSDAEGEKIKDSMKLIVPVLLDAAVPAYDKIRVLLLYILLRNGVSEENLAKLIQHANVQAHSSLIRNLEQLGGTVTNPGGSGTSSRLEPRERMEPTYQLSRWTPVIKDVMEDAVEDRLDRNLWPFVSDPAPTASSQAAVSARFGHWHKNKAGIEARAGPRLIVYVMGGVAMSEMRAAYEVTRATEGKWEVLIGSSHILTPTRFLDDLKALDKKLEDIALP
Chain of UniProt Q96CW6 (Q96CW6 whole entry, looked up): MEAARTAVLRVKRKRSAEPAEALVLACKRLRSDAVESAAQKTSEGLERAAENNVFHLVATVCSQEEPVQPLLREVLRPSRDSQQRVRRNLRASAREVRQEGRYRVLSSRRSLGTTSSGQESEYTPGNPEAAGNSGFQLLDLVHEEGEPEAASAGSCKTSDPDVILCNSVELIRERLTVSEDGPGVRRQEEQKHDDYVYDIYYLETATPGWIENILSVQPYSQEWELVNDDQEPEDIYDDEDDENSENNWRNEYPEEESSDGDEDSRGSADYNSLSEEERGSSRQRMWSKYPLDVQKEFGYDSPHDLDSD
Chain of UniProt Q9BYX2 (Q9BYX2 whole entry, looked up): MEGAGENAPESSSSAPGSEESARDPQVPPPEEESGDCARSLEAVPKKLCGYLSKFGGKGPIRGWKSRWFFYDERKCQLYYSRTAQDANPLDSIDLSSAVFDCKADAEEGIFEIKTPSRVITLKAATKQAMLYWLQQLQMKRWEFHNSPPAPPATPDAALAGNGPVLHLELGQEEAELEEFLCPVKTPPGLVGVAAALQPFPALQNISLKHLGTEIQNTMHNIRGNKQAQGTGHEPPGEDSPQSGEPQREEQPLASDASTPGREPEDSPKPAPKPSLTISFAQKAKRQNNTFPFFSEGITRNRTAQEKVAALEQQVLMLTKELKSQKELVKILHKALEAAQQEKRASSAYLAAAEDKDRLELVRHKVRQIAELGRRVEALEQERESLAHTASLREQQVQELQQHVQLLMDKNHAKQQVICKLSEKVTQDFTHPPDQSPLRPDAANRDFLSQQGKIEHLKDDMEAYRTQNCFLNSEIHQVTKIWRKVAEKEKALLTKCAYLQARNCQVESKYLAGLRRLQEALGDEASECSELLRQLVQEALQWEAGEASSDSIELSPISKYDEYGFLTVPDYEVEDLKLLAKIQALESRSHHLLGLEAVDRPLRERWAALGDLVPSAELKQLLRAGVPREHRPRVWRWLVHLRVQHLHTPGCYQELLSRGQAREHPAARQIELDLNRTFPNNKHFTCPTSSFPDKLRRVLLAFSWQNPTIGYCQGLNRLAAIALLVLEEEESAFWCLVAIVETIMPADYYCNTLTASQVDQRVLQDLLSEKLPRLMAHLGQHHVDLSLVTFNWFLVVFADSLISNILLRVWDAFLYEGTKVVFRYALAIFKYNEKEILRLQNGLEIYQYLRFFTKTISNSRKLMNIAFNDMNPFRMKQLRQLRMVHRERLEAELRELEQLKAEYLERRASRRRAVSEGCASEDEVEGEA
Chain of UniProt Q9BTW9 (Q9BTW9 whole entry, looked up): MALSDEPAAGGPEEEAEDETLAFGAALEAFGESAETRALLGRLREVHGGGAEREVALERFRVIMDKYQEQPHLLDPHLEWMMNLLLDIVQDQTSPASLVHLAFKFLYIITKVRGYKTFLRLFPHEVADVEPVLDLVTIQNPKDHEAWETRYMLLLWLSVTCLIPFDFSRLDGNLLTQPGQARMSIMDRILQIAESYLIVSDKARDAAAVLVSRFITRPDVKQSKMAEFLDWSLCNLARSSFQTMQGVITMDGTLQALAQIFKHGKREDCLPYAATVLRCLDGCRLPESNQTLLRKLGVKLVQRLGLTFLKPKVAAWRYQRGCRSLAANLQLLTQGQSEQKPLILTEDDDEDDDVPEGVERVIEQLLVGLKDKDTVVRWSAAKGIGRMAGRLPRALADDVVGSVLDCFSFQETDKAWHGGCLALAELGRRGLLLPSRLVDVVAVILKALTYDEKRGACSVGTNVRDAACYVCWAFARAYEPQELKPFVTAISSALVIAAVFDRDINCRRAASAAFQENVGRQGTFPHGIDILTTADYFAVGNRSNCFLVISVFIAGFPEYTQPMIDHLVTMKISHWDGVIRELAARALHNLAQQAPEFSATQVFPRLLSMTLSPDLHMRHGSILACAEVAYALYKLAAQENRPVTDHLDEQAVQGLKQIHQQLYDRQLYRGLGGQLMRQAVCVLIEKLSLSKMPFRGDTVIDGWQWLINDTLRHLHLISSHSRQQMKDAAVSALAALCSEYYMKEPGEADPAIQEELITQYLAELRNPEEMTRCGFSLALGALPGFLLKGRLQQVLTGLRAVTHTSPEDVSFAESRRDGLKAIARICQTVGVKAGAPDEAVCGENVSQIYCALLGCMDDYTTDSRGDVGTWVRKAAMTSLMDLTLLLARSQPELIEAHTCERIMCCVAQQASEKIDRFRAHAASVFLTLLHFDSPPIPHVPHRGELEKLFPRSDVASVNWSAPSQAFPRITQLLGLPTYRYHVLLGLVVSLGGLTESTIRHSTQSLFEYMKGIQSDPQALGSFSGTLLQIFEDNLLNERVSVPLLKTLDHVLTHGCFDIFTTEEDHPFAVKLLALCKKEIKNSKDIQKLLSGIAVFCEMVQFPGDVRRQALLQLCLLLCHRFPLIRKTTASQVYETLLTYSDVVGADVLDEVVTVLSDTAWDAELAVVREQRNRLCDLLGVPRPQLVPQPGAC
Chain of UniProt P50225 (P50225 whole entry, looked up): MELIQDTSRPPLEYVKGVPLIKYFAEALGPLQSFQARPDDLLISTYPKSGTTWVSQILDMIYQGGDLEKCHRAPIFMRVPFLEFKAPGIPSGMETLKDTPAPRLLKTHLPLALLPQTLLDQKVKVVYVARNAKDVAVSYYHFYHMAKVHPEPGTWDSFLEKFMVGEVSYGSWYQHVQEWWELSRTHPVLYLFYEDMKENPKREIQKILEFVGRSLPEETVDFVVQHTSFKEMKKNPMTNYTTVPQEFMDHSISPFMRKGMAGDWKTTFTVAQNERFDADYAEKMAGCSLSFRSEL
Chain of UniProt Q9UNL2 (Q9UNL2 whole entry, looked up): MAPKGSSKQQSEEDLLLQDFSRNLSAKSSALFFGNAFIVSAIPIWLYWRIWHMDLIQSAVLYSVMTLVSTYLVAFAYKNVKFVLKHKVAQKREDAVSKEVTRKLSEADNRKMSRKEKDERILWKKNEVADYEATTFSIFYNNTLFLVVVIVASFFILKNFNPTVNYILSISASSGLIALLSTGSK
Chain of UniProt Q9UHD2 (Q9UHD2 whole entry, looked up): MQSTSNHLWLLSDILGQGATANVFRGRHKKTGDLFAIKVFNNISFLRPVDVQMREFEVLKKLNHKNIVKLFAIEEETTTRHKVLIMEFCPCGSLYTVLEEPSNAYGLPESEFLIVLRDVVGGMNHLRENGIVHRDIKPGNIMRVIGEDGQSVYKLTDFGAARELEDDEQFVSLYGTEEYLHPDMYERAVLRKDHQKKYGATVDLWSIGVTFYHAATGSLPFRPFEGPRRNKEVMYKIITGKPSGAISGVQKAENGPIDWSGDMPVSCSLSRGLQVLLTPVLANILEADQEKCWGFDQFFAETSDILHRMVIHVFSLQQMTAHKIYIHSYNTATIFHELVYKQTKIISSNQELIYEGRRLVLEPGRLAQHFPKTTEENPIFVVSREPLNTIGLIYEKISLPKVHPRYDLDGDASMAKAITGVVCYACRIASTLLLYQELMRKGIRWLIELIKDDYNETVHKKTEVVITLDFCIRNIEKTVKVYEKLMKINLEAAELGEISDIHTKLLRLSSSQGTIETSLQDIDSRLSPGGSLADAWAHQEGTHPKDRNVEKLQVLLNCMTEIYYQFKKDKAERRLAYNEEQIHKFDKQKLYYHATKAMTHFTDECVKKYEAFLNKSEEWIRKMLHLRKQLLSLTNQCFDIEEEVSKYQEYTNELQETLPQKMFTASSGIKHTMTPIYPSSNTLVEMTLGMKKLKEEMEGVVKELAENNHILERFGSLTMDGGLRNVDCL
Chain of UniProt Q9Y5J6 (Q9Y5J6 whole entry, looked up): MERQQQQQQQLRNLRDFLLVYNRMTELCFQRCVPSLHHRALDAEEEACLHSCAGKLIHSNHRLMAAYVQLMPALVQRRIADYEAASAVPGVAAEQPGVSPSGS

log2 fold change, inactive:
TANK (UniProt Q92844) -0.076
TBC1D2 (UniProt Q9BYX2) -0.015
SNX9 (UniProt Q9Y5X1) -0.01
TIMM44 (UniProt O43615) -0.036
SMAD9 (UniProt O15198) -0.026
SOAT1 (UniProt P35610) 0.079
TBC1D20 isoform 3 (UniProt Q96BZ9) -0.065
SLC35A1 (UniProt P78382) -0.142
STAT5B (UniProt P51692) -0.053
SLC9A6 isoform 3 (UniProt Q92581) 0.052
SUPT16H (UniProt Q9Y5B9) -0.055
SLC7A6OS (UniProt Q96CW6) 0.052
SSR3 isoform 2 (UniProt Q9UNL2) -0.012
SLC27A2 (UniProt O14975) 0.063
ST3GAL2 (UniProt Q16842) 0.167
SNUPN (UniProt O95149) 0.064
SLC25A38 (UniProt Q96DW6) -0.02
SSB (UniProt P05455) -0.051
TBCD (UniProt Q9BTW9) -0.03
SPPL2B (UniProt Q8TCT7) -0.056
SLC30A10 (UniProt Q6XR72) 0.01
SUN2 (UniProt Q9UH99) 0
STXBP2 isoform 3 (UniProt Q15833) 0.099
TMBIM1 (UniProt Q969X1) -0.019
STAT6 (UniProt P42226) -0.052
SULT1A1 (UniProt P50225) -0.057
SNX6 (UniProt Q9UNH7) -0.019
SQSTM1 (UniProt Q13501) 0.02
TIMM10B (UniProt Q9Y5J6) 0.045
SPAG9 isoform 4 (UniProt O60271) 0.003
TM9SF4 (UniProt Q92544) 0.022
SNRPB2 (UniProt P08579) -0.026
TBK1 (UniProt Q9UHD2) 0.108
STARD3NL (UniProt O95772) -0.088
SPG21 (UniProt Q9NZD8) -0.028
